Test results published in the supplement of paper PMC10849652.
About 7,900 targets were measured; listed, in parts, are those with a hit and a random draw of the rest. About 0.6% of all pairs of compound and target were hits. Unmarked numbers belong to inactive results.

Experiments:
Test in all cases: log2 fold change, soluble protein after heating vs DMSO (PISA); higher = thermal stabilisation; K562 cells, 10 uM, 30 min; active = over 0.2 and 3.5 SD of the protein, either way, in both replicates (recomputed)
[1] = compound: CC[C@@H]1C(=O)N(C)c2cnc(Nc3ccc(C(=O)NC4CCN(C)CC4)cc3OC)nc2N1C1CCCC1
Outline: (§1)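 K562 cells at 2×10^6 cells/mL were treated for 30 min with 10 μM compound, and aliquots were heated for 3 min over 48°C-58°C before pooling. Extraction used PBS with 0.5% NP-40 at 4°C, and soluble protein was the supernatant after 21,000xg for 90 min, measured by TMTpro 16plex LC-MS/MS with channel sums equalised. Thermal stability values, relative to control samples and from duplicates, are log2 fold changes.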

[2] = compound: CC[C@H](C)N1C=C(C2=C(C=C(C=C21)C3=CN=C(C=C3)N4CCNCC4)C(=O)NCC5=C(C=C(NC5=O)C)C)C
Outline: as §1

[3] = compound: CC[C@H](C)[C@@H](C(=O)N[C@@H]([C@@H](C)O)C(=O)N[C@@H](CC(C)C)C(=O)[C@]1(CO1)C)NC(=O)[C@H]([C@@H](C)CC)N(C)C(=O)C [epoxomicin]
Outline: as §1

[4] = compound: CCn1c(C(=O)N(C2CC2)C2CC2)cc2c3c(ncn3C)c(Nc3cc(C)n(C)n3)nc21
Outline: as §1

[5] = compound: CCn1cc(-c2ccnc3[nH]c(-c4cccc(CN(C)C)c4)cc23)c(-c2ccc(NC(=O)N(C)C)cc2)n1
Outline: as §1

[6] = compound: CN(C)CC(=O)Nc1ccc2[nH]c(=O)c3ccccc3c2c1
Outline: as §1

[7] = compound: CN(CCOC1=CC=C(C=C1)C[C@H]2C(=O)NC(=O)S2)C3=CC=CC=N3 (racemic) [rosiglitazone]
Outline: as §1

[8] = compound: CN1C2=C(C3=C1C(=O)N(N=C3)CC4=CC(=CC=C4)N)SC(=C2)S(=O)C
Outline: as §1

[9] = compound: CN1CCC(CNc2ccc3ncc(-c4cccc(OC(F)(F)F)c4)n3n2)CC1
Outline: as §1

[10] = compound: CC[C@@H]1C(=O)N(C)c2cnc(Nc3ccc(C(=O)N[C@H]4CC[C@H](N5CCN(CC6CC6)CC5)CC4)cc3OC)nc2N1C(C)C [volasertib]
Outline: as §1

UniProt Q96NT5, sequence (Q96NT5 whole entry, looked up): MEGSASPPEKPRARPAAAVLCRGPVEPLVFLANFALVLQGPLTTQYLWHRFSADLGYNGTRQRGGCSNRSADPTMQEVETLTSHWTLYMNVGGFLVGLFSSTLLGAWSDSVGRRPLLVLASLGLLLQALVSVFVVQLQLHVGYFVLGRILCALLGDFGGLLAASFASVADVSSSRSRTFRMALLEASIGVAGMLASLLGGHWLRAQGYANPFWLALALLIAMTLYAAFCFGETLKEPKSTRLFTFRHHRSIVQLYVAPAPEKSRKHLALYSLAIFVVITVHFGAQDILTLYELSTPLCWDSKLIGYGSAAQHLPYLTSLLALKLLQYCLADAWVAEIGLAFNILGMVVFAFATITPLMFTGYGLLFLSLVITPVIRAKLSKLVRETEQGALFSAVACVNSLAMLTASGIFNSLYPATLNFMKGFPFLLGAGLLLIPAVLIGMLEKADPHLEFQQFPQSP
UniProt Q9Y6J9, sequence (Q9Y6J9 whole entry, looked up): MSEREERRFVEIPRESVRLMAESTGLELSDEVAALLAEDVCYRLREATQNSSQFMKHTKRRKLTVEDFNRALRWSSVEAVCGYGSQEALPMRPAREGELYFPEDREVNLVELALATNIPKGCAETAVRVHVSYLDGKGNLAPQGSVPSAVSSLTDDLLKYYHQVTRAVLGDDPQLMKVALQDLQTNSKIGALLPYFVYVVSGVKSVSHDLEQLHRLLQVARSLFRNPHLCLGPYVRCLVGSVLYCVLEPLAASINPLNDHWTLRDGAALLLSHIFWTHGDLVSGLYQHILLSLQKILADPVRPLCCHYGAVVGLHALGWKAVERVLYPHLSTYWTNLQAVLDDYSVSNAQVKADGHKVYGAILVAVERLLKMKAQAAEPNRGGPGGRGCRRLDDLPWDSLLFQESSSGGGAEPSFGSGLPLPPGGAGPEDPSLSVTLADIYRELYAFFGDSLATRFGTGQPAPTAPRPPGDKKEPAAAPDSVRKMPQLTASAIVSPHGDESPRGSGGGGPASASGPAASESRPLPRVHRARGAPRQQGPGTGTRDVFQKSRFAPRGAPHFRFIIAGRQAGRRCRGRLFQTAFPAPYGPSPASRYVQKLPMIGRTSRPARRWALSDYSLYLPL
UniProt Q08AE8, sequence (Q08AE8 whole entry, looked up): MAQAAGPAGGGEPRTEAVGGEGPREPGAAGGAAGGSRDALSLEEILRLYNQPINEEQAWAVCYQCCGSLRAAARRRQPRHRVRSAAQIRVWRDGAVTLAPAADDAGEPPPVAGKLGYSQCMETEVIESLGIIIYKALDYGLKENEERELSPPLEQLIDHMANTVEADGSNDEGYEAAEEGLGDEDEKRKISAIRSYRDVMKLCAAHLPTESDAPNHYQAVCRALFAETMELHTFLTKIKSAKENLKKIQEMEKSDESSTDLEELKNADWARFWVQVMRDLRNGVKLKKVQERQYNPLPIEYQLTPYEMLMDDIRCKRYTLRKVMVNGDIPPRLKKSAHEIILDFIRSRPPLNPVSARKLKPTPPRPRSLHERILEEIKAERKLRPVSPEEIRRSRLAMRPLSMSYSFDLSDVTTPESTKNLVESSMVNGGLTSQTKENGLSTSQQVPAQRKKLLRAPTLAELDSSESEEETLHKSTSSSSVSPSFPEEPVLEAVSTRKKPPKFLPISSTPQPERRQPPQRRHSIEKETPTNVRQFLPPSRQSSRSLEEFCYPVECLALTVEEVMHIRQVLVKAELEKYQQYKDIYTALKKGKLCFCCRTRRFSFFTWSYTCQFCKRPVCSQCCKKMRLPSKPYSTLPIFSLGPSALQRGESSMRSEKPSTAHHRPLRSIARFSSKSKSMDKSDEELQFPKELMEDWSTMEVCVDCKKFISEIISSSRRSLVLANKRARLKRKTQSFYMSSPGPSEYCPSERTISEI
UniProt Q92581, sequence (Q92581 whole entry, looked up): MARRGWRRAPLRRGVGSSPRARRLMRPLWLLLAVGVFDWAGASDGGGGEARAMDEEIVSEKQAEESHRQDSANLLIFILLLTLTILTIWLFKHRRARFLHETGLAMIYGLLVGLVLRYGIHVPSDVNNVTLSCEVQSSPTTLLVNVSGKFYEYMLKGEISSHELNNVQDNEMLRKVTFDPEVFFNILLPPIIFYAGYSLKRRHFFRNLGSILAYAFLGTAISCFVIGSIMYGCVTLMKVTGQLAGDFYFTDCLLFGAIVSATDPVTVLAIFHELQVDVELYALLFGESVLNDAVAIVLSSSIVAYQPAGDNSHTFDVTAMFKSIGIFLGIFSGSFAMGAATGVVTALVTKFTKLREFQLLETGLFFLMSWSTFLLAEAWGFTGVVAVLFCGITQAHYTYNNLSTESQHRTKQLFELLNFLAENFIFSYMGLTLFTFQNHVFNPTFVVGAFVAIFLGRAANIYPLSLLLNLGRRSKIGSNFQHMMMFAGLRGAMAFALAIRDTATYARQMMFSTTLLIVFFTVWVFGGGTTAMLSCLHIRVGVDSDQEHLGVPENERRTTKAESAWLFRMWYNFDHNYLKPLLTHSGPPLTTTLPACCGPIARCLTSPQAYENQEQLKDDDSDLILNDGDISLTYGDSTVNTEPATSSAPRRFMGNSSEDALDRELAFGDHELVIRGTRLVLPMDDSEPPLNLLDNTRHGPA
UniProt Q13428, sequence (Q13428 whole entry, looked up): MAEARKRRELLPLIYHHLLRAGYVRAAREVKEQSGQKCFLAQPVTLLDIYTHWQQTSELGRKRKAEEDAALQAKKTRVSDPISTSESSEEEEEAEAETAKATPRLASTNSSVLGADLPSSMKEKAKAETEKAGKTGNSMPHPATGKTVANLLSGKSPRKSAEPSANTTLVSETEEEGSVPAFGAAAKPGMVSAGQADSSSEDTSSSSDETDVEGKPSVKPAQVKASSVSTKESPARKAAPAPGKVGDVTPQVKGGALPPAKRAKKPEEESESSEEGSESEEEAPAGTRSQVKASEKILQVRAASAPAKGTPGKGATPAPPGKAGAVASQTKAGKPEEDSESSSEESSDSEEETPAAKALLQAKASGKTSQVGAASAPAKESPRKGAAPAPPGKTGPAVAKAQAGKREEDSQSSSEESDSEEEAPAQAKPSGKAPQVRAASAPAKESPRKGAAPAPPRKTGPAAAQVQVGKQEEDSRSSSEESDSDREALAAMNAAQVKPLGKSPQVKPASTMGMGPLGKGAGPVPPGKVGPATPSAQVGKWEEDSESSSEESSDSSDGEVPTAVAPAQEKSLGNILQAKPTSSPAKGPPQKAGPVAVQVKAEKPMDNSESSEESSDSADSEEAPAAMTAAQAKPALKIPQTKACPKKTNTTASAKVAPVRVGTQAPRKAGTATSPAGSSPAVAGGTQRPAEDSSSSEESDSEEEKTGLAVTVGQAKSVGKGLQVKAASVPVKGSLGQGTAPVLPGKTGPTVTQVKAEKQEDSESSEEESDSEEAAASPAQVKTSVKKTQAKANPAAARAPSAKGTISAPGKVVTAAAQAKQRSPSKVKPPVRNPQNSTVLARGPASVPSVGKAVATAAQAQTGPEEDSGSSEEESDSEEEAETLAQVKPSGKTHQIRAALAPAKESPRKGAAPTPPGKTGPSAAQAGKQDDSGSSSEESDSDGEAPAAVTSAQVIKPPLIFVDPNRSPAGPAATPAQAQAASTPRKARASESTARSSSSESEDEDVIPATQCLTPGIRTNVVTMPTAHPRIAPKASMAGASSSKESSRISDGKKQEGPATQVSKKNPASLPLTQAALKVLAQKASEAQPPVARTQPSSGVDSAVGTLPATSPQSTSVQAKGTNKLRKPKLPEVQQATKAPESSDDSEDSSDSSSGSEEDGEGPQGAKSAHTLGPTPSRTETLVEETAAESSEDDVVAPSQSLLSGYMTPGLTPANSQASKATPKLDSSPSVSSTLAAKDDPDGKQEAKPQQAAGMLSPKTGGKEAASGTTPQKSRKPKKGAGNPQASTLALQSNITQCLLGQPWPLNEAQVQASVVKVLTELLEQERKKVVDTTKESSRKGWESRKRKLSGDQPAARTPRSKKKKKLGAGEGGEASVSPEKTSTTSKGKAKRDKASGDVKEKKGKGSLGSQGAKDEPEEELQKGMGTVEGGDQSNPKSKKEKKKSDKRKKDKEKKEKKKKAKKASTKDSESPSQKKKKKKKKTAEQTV
UniProt Q8N9U0, sequence (Q8N9U0 whole entry, looked up): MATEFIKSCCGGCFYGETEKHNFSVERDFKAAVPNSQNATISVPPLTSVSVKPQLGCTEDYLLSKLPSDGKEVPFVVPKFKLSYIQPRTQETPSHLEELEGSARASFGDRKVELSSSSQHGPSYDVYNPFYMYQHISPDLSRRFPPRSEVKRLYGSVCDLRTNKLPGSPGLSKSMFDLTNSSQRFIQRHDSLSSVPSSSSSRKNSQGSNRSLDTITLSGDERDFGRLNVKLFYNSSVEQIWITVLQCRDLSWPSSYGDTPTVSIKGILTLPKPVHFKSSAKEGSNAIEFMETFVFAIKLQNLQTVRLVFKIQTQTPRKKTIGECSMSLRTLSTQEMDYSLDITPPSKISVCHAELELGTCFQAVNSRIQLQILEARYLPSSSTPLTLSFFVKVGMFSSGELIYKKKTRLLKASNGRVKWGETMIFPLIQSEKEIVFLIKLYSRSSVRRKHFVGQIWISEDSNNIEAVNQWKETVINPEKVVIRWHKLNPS
UniProt O76062, sequence (O76062 whole entry, looked up): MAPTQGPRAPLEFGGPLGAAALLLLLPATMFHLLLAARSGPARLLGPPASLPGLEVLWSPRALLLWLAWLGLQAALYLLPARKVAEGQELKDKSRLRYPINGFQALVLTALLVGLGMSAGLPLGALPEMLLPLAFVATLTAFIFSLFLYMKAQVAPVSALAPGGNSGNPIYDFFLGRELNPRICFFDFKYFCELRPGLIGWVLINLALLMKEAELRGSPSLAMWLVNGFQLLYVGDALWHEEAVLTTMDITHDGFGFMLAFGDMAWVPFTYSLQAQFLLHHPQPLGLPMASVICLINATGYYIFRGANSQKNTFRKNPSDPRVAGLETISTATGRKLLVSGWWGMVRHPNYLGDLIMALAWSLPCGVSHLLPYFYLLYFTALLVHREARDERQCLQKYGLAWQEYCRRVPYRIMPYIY
UniProt Q9H4I9, sequence (Q9H4I9 whole entry, looked up): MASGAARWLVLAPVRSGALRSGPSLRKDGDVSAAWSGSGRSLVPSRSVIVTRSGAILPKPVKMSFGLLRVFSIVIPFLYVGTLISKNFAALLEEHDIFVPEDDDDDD

Row | Target | log2 fold change [1] | log2 fold change [2] | log2 fold change [3] | log2 fold change [4] | log2 fold change [5] | log2 fold change [6] | log2 fold change [7] | log2 fold change [8] | log2 fold change [9] | log2 fold change [10]
1 | SLC44A2 isoform 2 (UniProt Q8IWA5) | 0.2 | 0 | 0.053 | 0.014 | -0.105 | -0.048 | -0.016 | -0.154 | 0.259 | –
2 | TCOF1 isoform 3 (UniProt Q13428) | 0.001 | – | -0.352 | 0.03 | 0.155 | – | – | – | -0.436 | –
3 | TEX30 (UniProt Q5JUR7) | – | -0.044 | 0.007 | -0.005 | 0.079 | 0.075 | 0.028 | 0.046 | -0.601 (active) | -0.221
4 | TAF6L (UniProt Q9Y6J9) | – | 0.118 | – | -0.179 | -0.04 | – | – | 0.081 | -0.126 | -0.537 (active)
5 | STK38L (UniProt Q9Y2H1) | 0.071 | -0.011 | 0.071 | 0.031 | -0.015 | -0.045 | 0.024 | -0.029 | 0.016 | –
6 | SPIRE1 (UniProt Q08AE8) | 0.125 | -0.181 | -0.238 | -0.069 | -0.116 | -0.056 | -0.002 | – | -0.026 | –
7 | TK1 (UniProt K7ERV3) | – | -0.163 | 0.007 | – | -0.014 | 0.084 | 0.035 | -0.024 | 0.005 | 0.055
8 | TM7SF2 (UniProt O76062) | – | -0.022 | – | -0.111 | – | -0.435 | – | 0.031 | – | 0.907 (active)
9 | TCOF1 isoform 6 (UniProt Q13428) | 0.04 | -0.132 | – | -0.039 | – | -0.219 | -0.173 | – | – | –
10 | SLC39A1 (UniProt Q9NY26) | – | – | – | -0.09 | -0.014 | – | – | – | -0.051 | –
11 | SLC9A6 isoform 3 (UniProt Q92581) | -0.041 | – | – | 0.045 | – | – | -0.091 | 0.008 | – | -0.045
12 | SP2 (UniProt Q02086) | -0.289 | – | – | – | – | – | – | 0.372 | – | –
13 | SMPD4 isoform 2 (UniProt Q9NXE4) | – | – | – | – | -0.236 | -0.044 | -0.047 | 0.056 | -0.441 | -0.234
14 | SPIN4 (UniProt Q56A73) | – | – | – | 0.291 | – | – | – | – | – | –
15 | SPAG9 isoform 4 (UniProt O60271) | -0.192 | 0.093 | – | -0.066 | – | -0.093 | -0.029 | – | – | –
16 | SLC35B1 isoform 2 (UniProt P78383) | 0.123 | -0.017 | 0.066 | 0.001 | – | 0.075 | 0.044 | -0.111 | – | –
17 | TC2N (UniProt Q8N9U0) | – | 0.029 | – | – | – | -0.194 | – | 0.073 | – | –
18 | TDP1 (UniProt Q9NUW8) | – | – | – | -0.11 | – | – | – | – | – | –
19 | SUPT5H isoform 2 (UniProt O00267) | – | – | – | – | – | 0.149 | – | – | – | –
20 | TBC1D2 (UniProt Q9BYX2) | -0.055 | – | -0.238 | – | 0.087 | – | – | – | -0.019 | –
21 | SYK (UniProt P43405) | – | – | 0.022 | -0.021 | – | -0.085 | -0.006 | -0.052 | – | 0.196
22 | SLC8B1 (UniProt Q6J4K2) | – | – | – | 0.09 | 0.091 | -0.005 | 0.058 | 0.086 | -0.509 | 0.156
23 | SMDT1 (UniProt Q9H4I9) | 0.08 | – | -0.064 | – | -0.044 | 0.108 | -0.037 | 0.028 | 0.01 | –
24 | SMARCA4 (UniProt P51532) | 0.019 | – | 0 | -0.245 | 0.119 | -0.191 | 0.065 | 0.177 | -0.046 | 0.121
25 | SLC46A1 (UniProt Q96NT5) | 0.156 | – | – | -0.072 | -0.072 | -0.041 | – | – | 0.087 | –
26 | STK17B (UniProt O94768) | – | – | – | -0.099 | – | – | 0.07 | – | – | –
27 | SSBP4 (UniProt U3KPY3) | – | – | – | – | – | 0.049 | – | – | – | –
